Measurements taken from PubChem BioAssay AID1159580 (chemical genetic matrix, 2015).
About 2,000 (36%) of roughly 5,500 compounds were called active. About 18% were inconclusive and are not listed. No stated cut-off is given here; in the data, active means normalized growth mostly below about 0.91 (no sharp cut-off); inconclusive means no clear call, values can overlap the other calls; inactive means mostly above about 0.92. The list shows a part of the results.

Test: chemical genetic growth profiling, strain panel (AID 1159580);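 further: tested at 20 µM; growth read once vehicle control cultures reached saturation at 30 °C; 1 = growth at the plate median or of vehicle wells; lower values mean less growth of the strain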
Conditions: S. cerevisiae deletion strains, growth OD
[1] = locus YAR019C, strain CDC15, active compounds read low
[2] = locus YBL105C, strain PKC1, active compounds read low
[3] = locus YBR135W, strain CKS1, active compounds read low
[4] = locus YBR136W, strain MEC1, active compounds read low
[5] = locus YBR160W, strain CDC28, active compounds read low
[6] = locus YDL017W, strain CDC7, active compounds read low
[7] = locus YDL028C, strain MPS1, active compounds read low
[8] = locus YDL101C, strain DUN1, active compounds read low
[9] = locus YDL108W, strain KIN28, active compounds read low
[10] = locus YDL132W, strain cdc53, active compounds read low
[11] = locus YDL214C, strain PRR2, active compounds read low
[12] = locus YDR052C, strain DBF4, active compounds read low
[13] = locus YDR054C, strain cdc34, active compounds read low
[14] = locus YDR226W, strain ADK1, active compounds read low
[15] = locus YDR477W, strain SNF1, active compounds read low
[16] = locus YER123W, strain YCK3, active compounds read low
[17] = locus YER133W, strain GLC7, active compounds read low
[18] = locus YFL009W, strain cdc4, active compounds read low
[19] = locus YFL029C, strain CAK1, active compounds read low
[20] = locus YFR003C, strain YPI1, active compounds read low
[21] = locus YFR019W, strain FAB1, active compounds read low
[22] = locus YFR028C, strain CDC14, active compounds read low
[23] = locus YGR040W, strain KSS1, active compounds read low
[24] = locus YGR052W, strain FMP48, active compounds read low
[25] = locus YGR092W, strain DBF2, active compounds read low
[26] = locus YHR030C, strain SLT2, active compounds read low
[27] = locus YHR079C, strain IRE1, active compounds read low
[28] = locus YHR082C, strain KSP1, active compounds read low
[29] = locus YHR205W, strain SCH9, active compounds read low
[30] = locus YIL147C, strain SLN1, active compounds read low
[31] = locus YJL095W, strain BCK1, active compounds read low
[32] = locus YJL128C, strain PBS2, active compounds read low
[33] = locus YJL157C, strain FAR1, active compounds read low
[34] = locus YJR016C, strain ILV3, active compounds read low
[35] = locus YJR066W, strain TOR1 (second series), active compounds read low
[36] = locus YJR066W, strain TOR1, active compounds read low
[37] = locus YKL048C, strain ELM1, active compounds read low
[38] = locus YKL067W, strain YNK1, active compounds read low
[39] = locus YKL101W, strain HSL1, active compounds read low
[40] = locus YKL193C, strain SDS22, active compounds read low
[41] = locus YKL203C, strain TOR2, active compounds read low
[42] = locus YLR113W, strain HOG1, active compounds read low
[43] = locus YLR133W, strain CKI1, active compounds read low
[44] = locus YLR403W, strain SFP1, active compounds read low
[45] = locus YML070W, strain DAK1, active compounds read low
[46] = locus YMR001C, strain CDC5, active compounds read low
[47] = locus YMR205C, strain PFK2 (second series), active compounds read low
[48] = locus YMR277W, strain FCP1, active compounds read low
[49] = locus YNL006W, strain LST8, active compounds read low
[50] = locus YNL020C, strain ARK1, active compounds read low
[51] = locus YNL161W, strain CBK1, active compounds read low
[52] = locus YNL183C, strain NPR1, active compounds read low
[53] = locus YNL207W, strain RIO2, active compounds read low
[54] = locus YNL222W, strain SSU72, active compounds read low
[55] = locus YNL307C, strain MCK1 (second series), active compounds read low
[56] = locus YOL078W, strain AVO1, active compounds read low
[57] = locus YOL136C, strain PFK27, active compounds read low
[58] = locus YOR061W, strain CKA2, active compounds read low
[59] = locus YOR119C, strain RIO1, active compounds read low
[60] = locus YOR231W, strain MKK1, active compounds read low
[61] = locus YOR329C, strain SCD5, active compounds read low
[62] = locus YPL031C, strain PHO85, active compounds read low
[63] = locus YPL153C, strain RAD53, active compounds read low
[64] = locus YPL204W, strain HRR25, active compounds read low
[65] = locus YPL209C, strain IPL1, active compounds read low
[66] = locus YPL256C, strain CLN2, active compounds read low
[67] = locus YPR025C, strain CCL1, active compounds read low
[68] = locus YPR106W, strain ISR1, active compounds read low
[69] = locus YPR111W, strain DBF20, active compounds read low
[70] = strain NNK1, active compounds read low
[71] = strain TSCII, active compounds read low

Measured: normalized growth

Cc1c(NCN2C(=O)CCC2=O)cc2c(c1[N+](=O)[O-])C(C)(C)CC2(C)C
inactive: [1] 0.963 | [2] 0.962 | [3] 0.967 | [4] 0.959 | [5] 0.967 | [6] 0.961 | [7] 0.962 | [8] 0.942 | [9] 0.965 | [10] 0.948 | [11] 0.925 | [12] 0.956 | [13] 0.958 | [14] 0.955 | [15] 0.913 | [16] 0.9 | [17] 0.879 | [18] 0.957 | [19] 0.95 | [20] 0.961 | [21] 0.952 | [22] 0.956 | [23] 0.912 | [24] 0.933 | [25] 0.931 | [26] 0.909 | [27] 0.894 | [28] 0.993 | [29] 0.904 | [30] 0.963 | [31] 0.839 | [32] 0.901 | [33] 0.92 | [34] 0.96 | [35] 0.861 | [36] 1.03 | [37] 0.928 | [38] 0.929 | [39] 0.922 | [40] 0.95 | [41] 0.978 | [43] 0.944 | [44] 0.921 | [45] 0.911 | [46] 0.956 | [47] 0.927 | [48] 0.96 | [49] 0.954 | [50] 0.932 | [51] 0.95 | [52] 0.977 | [53] 0.965 | [54] 0.959 | [55] 0.94 | [56] 0.952 | [57] 0.914 | [58] 0.945 | [59] 0.951 | [60] 0.943 | [61] 0.961 | [62] 0.899 | [63] 0.905 | [64] 0.891 | [65] 0.957 | [66] 0.87 | [67] 0.952 | [68] 0.949 | [69] 0.943 | [70] 0.937 | [71] 0.953
active: [42] 0.861

N#C/C(=N/Nc1ccc(Cl)cc1)C(=O)C1CC1
inactive: [11] 0.807 | [21] 0.916 | [24] 0.666 | [27] 0.604 | [28] 0.691 | [29] 0.711 | [32] 0.862 | [33] 0.757 | [35] 0.737 | [36] 0.643 | [38] 0.763 | [39] 0.802 | [43] 0.811 | [45] 0.735 | [47] 0.774 | [50] 0.805 | [57] 0.752 | [58] 0.81 | [68] 0.92 | [69] 0.876 | [70] 0.885
active: [1] 0.863 | [2] 0.86 | [3] 0.854 | [4] 0.86 | [5] 0.863 | [6] 0.865 | [7] 0.859 | [8] 0.903 | [9] 0.86 | [10] 0.847 | [12] 0.862 | [13] 0.848 | [14] 0.855 | [15] 0.674 | [16] 0.492 | [17] 0.626 | [18] 0.844 | [19] 0.853 | [20] 0.857 | [22] 0.854 | [23] 0.665 | [25] 0.332 | [26] 0.416 | [30] 0.865 | [31] 0.416 | [34] 0.854 | [37] 0.793 | [40] 0.851 | [41] 0.706 | [42] 0.567 | [44] 0.646 | [46] 0.855 | [48] 0.847 | [49] 0.856 | [51] 0.86 | [52] 0.551 | [53] 0.842 | [54] 0.848 | [55] 0.641 | [56] 0.846 | [59] 0.667 | [60] 0.576 | [61] 0.86 | [62] 0.592 | [63] 0.595 | [64] 0.554 | [65] 0.853 | [66] 0.65 | [67] 0.856 | [71] 0.85
